Source: PubChem BioAssay (NCI)
The panel holds about 83,000 compounds, 20% with a hit somewhere; the sample as a whole holds those more often.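 The test compound was applied at a single concentration to cells in 96-well plates for 48 hours, and percent growth was recorded.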 Unmarked numbers belong to inactive results. The source made the active and inactive calls. How the source made its calls: active means growth percent below 10; inactive means the rest.

Experiments:
Experiment in all cases: NCI-60 one-dose screen, 48 h (100 = growth as untreated, 0 = no growth, -100 = all killed)
Details in all cases: 10 µM unless noted
[1] = system: SR leukemia
[2] = system: RPMI-8226 leukemia
[3] = system: OVCAR-8 ovarian
[4] = system: OVCAR-5 ovarian
[5] = system: OVCAR-4 ovarian
[6] = system: SK-OV-3 ovarian
[7] = system: IGROV1 ovarian
[8] = system: OVCAR-3 ovarian
[9] = system: HS 578T breast
[10] = system: NCI/ADR-RES ovarian
[11] = system: T-47D breast
[12] = system: BT-549 breast
[13] = system: MDA-MB-435 melanoma
[14] = system: SW-620 colon
[15] = system: MCF7 breast
[16] = system: HCC-2998 colon
[17] = system: KM12 colon
[18] = system: HCT-116 colon

| SMILES | growth [1] | growth [2] | growth [3] | growth [4] | growth [5] | growth [6] | growth [7] | growth [8] | growth [9] | growth [10] | growth [11] [%] | growth [12] [%] | growth [13] | growth [14] | growth [15] | growth [16] | growth [17] | growth [18] |
| --- | --- | --- | --- | --- | --- | --- | --- | --- | --- | --- | --- | --- | --- | --- | --- | --- | --- | --- |
| CC(=O)C(CO)C(=O)Nc1ccccc1 (stereo unspecified) | 94.8% | 103% | 109% | 102% | 98% | 93.8% | 105% | 110% | 118% | 103% | 94.5 | 106 | 106% | 109% | 91.5% | 99.3% | 104% | – |
| CCCCCCCCCCCCOC(=N)N(C)C | 82.4% | 99.7% | 98.9% | 99.4% | 117% | 97.3% | 106% | 92.6% | 97.1% | 102% | 89.9 | 96.7 | 97.4% | 98.8% | 94.1% | 101% | 101% | 87.6% |
| CCCCCCNC(=O)Oc1ccc(/C(=C(/C)Cc2ccc(OC)cc2)c2ccc(OCCN(C)C)cc2)cc1 | -22.5% (active) | 28.8% | 69.9% | 90.3% | 76.8% | 83.4% | 74.4% | 81.3% | 45.9% | 78.3% | 25.8 | 88.1 | – | 35.4% | 20.4% | 52.4% | 56.3% | 26.7% |
| O=C(/C=C1\C(=O)N(Cc2ccc([N+](=O)[O-])cc2)c2ccccc21)c1ccc(OCCN2CCCC2)cc1 | -19% (active) | 28.4% | 66% | 77.3% | 64.9% | 102% | 74.9% | 62.7% | 50.1% | 75.6% | 56.3 | 81.5 | – | 18.7% | 22.3% | 101% | 90.1% | 12.2% |
| COc1ccc2c(c1)cn1c3ccc(O)cc3[nH]c(=O)c21 | 3.4% (active) | -20.2% (active) | 15% | 18.7% | 28.6% | 11.3% | 13.2% | -21.9% (active) | -22.9% (active) | 1.78% (active) | 37.2 | – | 1.04% (active) | 8.4% (active) | -4.36% (active) | 11.8% | 9.45% (active) | -85.4% (active) |
| COc1cc(-c2nn(-c3ccc(NC(=O)Nc4ccc(Cl)c(Cl)c4)cc3)cc2-c2ccncc2)ccc1Cl | 6.61% (active) | -15.3% (active) | 29.1% | 72.8% | 36.7% | 62.8% | 36.9% | 24.1% | -26.9% (active) | 16.1% | 47.5 | – | 29.1% | 35.2% | 28.4% | 21.8% | 16.1% | 13.4% |
| COC(=O)[C@@H]1[C@H](O)[C@H](C)[C@H](O)[C@H](C)/C=C\C=C(C)C(=O)Nc2c(C)c(OC(C)=O)c3c(c2O)C(=O)C(C)=C2OCOC(=C23)C(C)=C[C@@](C)(O)[C@H](O)[C@@H](C)[C@H]1OC(C)=O | 121% | 97.8% | 104% | 108% | 96.4% | 109% | 3.5% (active) | 137% | 127% | 114% | 118 | – | 122% | 117% | 104% | 118% | 119% | 55.8% |
| CC(=O)Nc1nc(C)c(C(=O)NN)s1 | 107% | 120% | 111% | 100% | 118% | 102% | 95% | 104% | 86% | 98.6% | 85.9 | – | 137% | 97.4% | 99.1% | 84.2% | 102% | 94.7% |
| C=CC1CN2CCC1CC2C(O)c1ccnc2ccc(OC)cc12 (stereo unspecified) | 113% | 108% | 88.4% | 93.1% | 102% | 93.9% | -5.34% (active) | 105% | 99.9% | 107% | 102 | – | 100% | 105% | 91% | 155% | 112% | 49.8% |
| Nc1nc2c(c3cnccc13)C(c1ccc(Cl)c(Cl)c1)Cc1cnccc1-2 (stereo unspecified) | 5.08% (active) | -5.48% (active) | 9.87% (active) | -1.65% (active) | 14.7% | 2.34% (active) | 7.84% (active) | -44.8% (active) | 9.27% (active) | -13.2% (active) | 16.9 | – | -53% (active) | 3.85% (active) | 0.513% (active) | -75.7% (active) | -34.8% (active) | -37.8% (active) |
| CCCCCCCCCCCCCCCCNC(=O)Nc1ccc(C)c(NC(=O)NCCCCCCCCCCCCCCCC)c1 | 104% | 99.2% | 105% | 109% | 108% | 105% | 107% | 109% | 95.1% | 112% | 104 | – | – | 107% | 101% | 110% | 113% | 117% |
| BrCCCOc1ccc(Oc2ccc(OCCCBr)cc2)cc1 | 93.8% | 98% | 94.6% | 122% | 99% | 123% | 97.7% | 123% | 92.8% | 110% | 113 | – | 107% | 108% | 97.9% | 119% | 113% | 102% |
| N#Cc1c2cccnc2c2nnc3cc(Cl)c(Cl)cc3n12 | 5.53% (active) | 35.3% | -19.5% (active) | 89.3% | -4.97% (active) | 90% | 10.6% | -9.66% (active) | -56.8% (active) | -5.61% (active) | 25.9 | – | 84.4% | -39% (active) | 1.41% (active) | 13.4% | 47.5% | -73.1% (active) |
| CC(C)CCCCCOC(=O)c1ccccc1SSc1ccccc1C(=O)OCCCCCC(C)C | 86.9% | 88.8% | 104% | 106% | 109% | 108% | 116% | 111% | 104% | 107% | 89.6 | – | 107% | 101% | 93.6% | 110% | 106% | 98.5% |
| COC(=O)C(Cc1cnc[nH]1)N1CC(=O)N2[C@@H](c3ccccc3)SC[C@H]2C1=O (stereo partly specified) | 106% | 105% | 98.4% | 103% | 111% | 115% | 116% | 111% | 106% | 107% | 108 | – | 103% | 108% | 106% | 99.6% | 108% | 103% |
| CCOC(=O)c1sc(NS(=O)(=O)c2ccccc2)nc1C | 102% | 120% | 114% | 107% | 111% | 106% | 6.87% (active) | 133% | 111% | 114% | 111 | – | 126% | 111% | 96.2% | 27.5% | 129% | 57.9% |
| COc1ccc(/C=C2\SC(=O)N(Cc3cc(=O)oc4ccc(OC)cc34)C2=O)cc1 | 69.6% | 64.1% | 95.4% | 100% | 63.6% | 96.6% | 98.1% | 84.6% | 103% | 95.7% | 63.1 | – | 100% | 106% | 82.5% | 95.4% | 88.9% | 82.8% |
| COc1ccccc1Nc1nnc(COc2ccc(CNC(=O)CCCC/C=C/C(C)C)cc2OC)o1 | 76.1% | 70.7% | 101% | 89.7% | 101% | 107% | 97.8% | 89.6% | 98% | 89.8% | 76.1 | – | 103% | 105% | 87.1% | 105% | 95.5% | 86.8% |
